The values below come from PubChem BioAssay (EPA / NIEHS).

What all share (conditions): mRNA level, 48 h; actives raise or lower the signal
Read-out in test [1]: Tumor necrosis factor receptor superfamily member 6 (Homo sapiens) (UniProt P25445)
Description: LTEA_HepaRG_FAS: Life Technologies and Expression Analysis (LTEA) Assay for Fas cell surface death receptor (FAS) using HepaRG (AID 2283447). The method, boiled down: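 Differentiated human HepaRG cells, pre-cultured 48 h, were exposed in duplicate for 48 h to 8-point half-log concentrations (top 100 uM, 0.5% DMSO) in serum-free induction medium; FAS mRNA measured by qRT-PCR, normalized to ACTB/GAPDH/POLR2A, bidirectional fit versus DMSO.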

Read-out in test [2]: Fatty acid synthase (Homo sapiens) (UniProt P49327)
Description: LTEA_HepaRG_FASN: Life Technologies and Expression Analysis (LTEA) Assay for Fatty Acid Synthase (FASN) using HepaRG (AID 2283448). The method, boiled down:
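Transcript-level assay: HepaRG liver cells are treated for 48 h across an eight-point range topping at 100 uM, and FASN mRNA, normalized to three housekeeping genes, is compared with DMSO controls in both directions.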

Read-out in test [3]: Cyclin D2 (CCND2), CCND2 (gene 894)
Description: LTEA_HepaRG_CCND2: Life Technologies and Expression Analysis (LTEA) Assay for Cyclin D2 (CCND2) using HepaRG (AID 2283449).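 Also: CCND2 transcript measured by TaqMan qRT-PCR and normalised to three housekeeping genes.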 The method, boiled down:
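Differentiated human HepaRG cells were exposed for 48 h in serum-free induction medium to eight half-log concentrations topping at 100 uM (0.5% DMSO vehicle). CCND2 mRNA was quantified by TaqMan qRT-PCR, normalised to ACTB, GAPDH and POLR2A, and fitted bidirectionally against DMSO.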

Read-out in test [4]: Cyclin Dependent Kinase Inhibitor 1A (CDKN1A), CDKN1A (gene 1026)
Description: LTEA_HepaRG_CDKN1A: Life Technologies and Expression Analysis (LTEA) Assay for Cyclin Dependent Kinase Inhibitor 1A (CDKN1A) using HepaRG (AID 2283450). The procedure, abridged:
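HepaRG, 48 h dosing, 8-pt half-log series from 100 uM top, 0.5% DMSO vehicle, duplicates. Readout: TaqMan qRT-PCR of CDKN1A transcript, housekeeping-normalized (ACTB, GAPDH, POLR2A). Up/down curve fit relative to DMSO.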

Read-out in test [5]: Cyclin D1 (CCND1), CCND1 (gene 595)
Description: LTEA_HepaRG_CCND1: Life Technologies and Expression Analysis (LTEA) Assay for Cyclin D1 (CCND1) using HepaRG (AID 2283451). The procedure, abridged:
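qRT-PCR (Fluidigm 96.96 array) read-out of transcript level, housekeeping-normalized (ACTB/GAPDH/POLR2A). HepaRG cells, 48 h chemical exposure, 8-point half-log series from 100 uM, 0.5% DMSO vehicle; gain or loss relative to DMSO baseline.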

Read-out in test [6]: catalase (CAT), CAT (gene 847)
Description: LTEA_HepaRG_CAT: Life Technologies and Expression Analysis (LTEA) Assay for catalase (CAT) using HepaRG (AID 2283452). The procedure, abridged:
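Differentiated HepaRG cells in serum-free induction medium were dosed 48 h in duplicate, eight half-log concentrations from 100 uM in 0.5% DMSO. Transcript measured by TaqMan qRT-PCR, normalised to ACTB/GAPDH/POLR2A, fitted bidirectionally against DMSO.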

Read-out in test [7]: flavin-containing dimethylaniline monooxygenases 3 (FMO3), FMO3 (gene 2328)
Description: LTEA_HepaRG_FMO3: Life Technologies and Expression Analysis (LTEA) Assay for flavin-containing dimethylaniline monooxygenases 3 (FMO3) using HepaRG (AID 2283453). The procedure, abridged: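 HepaRG, 48 h exposure, 8-pt half-log series from 100 uM, 0.5% DMSO vehicle, duplicates; FMO3 transcript by Fluidigm TaqMan qRT-PCR, housekeeping-normalized; gain/loss fit vs DMSO.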

Read-out in test [8]: Cytochrome P450 (CYP1A1), CYP1A1 (gene 1543)
Description: LTEA_HepaRG_CYP1A1: Life Technologies and Expression Analysis (LTEA) Assay for Cytochrome P450 (CYP1A1) using HepaRG (AID 2283454). The method, boiled down: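 qRT-PCR read-out: CYP1A1 transcript normalized to three housekeeping genes, fitted bidirectionally against 0.5% DMSO vehicle baseline. Human HepaRG cells, 48 h chemical exposure, 8-point half-log series topping at 100 uM.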

Read-out in test [9]: CFLAR gene, CFLAR (gene 8837)
Description: LTEA_HepaRG_CFLAR: Life Technologies and Expression Analysis (LTEA) Assay for CFLAR gene using HepaRG (AID 2283455). The method, boiled down: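 HepaRG cells were plated for 48 h, switched to serum-free induction medium, then exposed in duplicate for 48 h to 8 concentrations (top 100 uM, half-log steps, 0.5% DMSO). CFLAR mRNA was measured by qRT-PCR, normalized to ACTB, GAPDH and POLR2A.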

Read-out in test [10]: Forkhead box O1 (FOXO1), FOXO1 (gene 2308)
The experiment in a line: LTEA_HepaRG_FOXO1: Life Technologies and Expression Analysis (LTEA) Assay for Forkhead box O1 (FOXO1) using HepaRG (AID 2283456). The procedure, abridged:
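Differentiated human HepaRG cells in serum-free induction medium were exposed in duplicate for 48 h to eight half-log concentrations (top 100 uM, 0.5% DMSO). FOXO1 mRNA was measured by TaqMan qRT-PCR, normalised to ACTB, GAPDH and POLR2A, and fitted bidirectionally against DMSO.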

Read-out in test [11]: growth arrest and DNA damage 45 (GADD45A), GADD45A (gene 1647)
The experiment in a line: LTEA_HepaRG_GADD45A: Life Technologies and Expression Analysis (LTEA) Assay for growth arrest and DNA damage 45 (GADD45A) using HepaRG (AID 2283458). The method, boiled down:
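Human HepaRG liver cells are treated in duplicate for 48 h with chemicals in 0.5% DMSO, highest concentration 100 uM. Expression is read by qRT-PCR and analyzed in both directions against vehicle.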

Read-out in test [12]: Forkhead box O3 (FOXO3), FOXO3 (gene 2309)
Description: LTEA_HepaRG_FOXO3: Life Technologies and Expression Analysis (LTEA) Assay for Forkhead box O3 (FOXO3) using HepaRG (AID 2283459). The method, boiled down:
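Differentiated human HepaRG cells in serum-free induction medium were exposed in duplicate for 48 h to eight half-log concentrations up to 100 uM in 0.5% DMSO. FOXO3 mRNA was quantified by qRT-PCR, normalized to ACTB, GAPDH and POLR2A, with bidirectional fitting versus DMSO.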

Read-out in test [13]: ABC Transporter (ABCB1), ABCB1 (gene 5243)
The experiment in a line: LTEA_HepaRG_ABCB1: Life Technologies and Expression Analysis (LTEA) Assay for ABC Transporter (ABCB1) using HepaRG (AID 2283460). The procedure, abridged:
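Differentiated human HepaRG cells, plated 48 h then switched to serum-free induction medium, were exposed in duplicate to eight half-log concentrations up to 100 uM in 0.5% DMSO for 48 h. ABCB1 mRNA was measured by TaqMan qRT-PCR, normalized to ACTB/GAPDH/POLR2A.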

Read-out in test [14]: growth arrest and DNA damage 45 (GADD45B), GADD45B (gene 4616)
Description: LTEA_HepaRG_GADD45B: Life Technologies and Expression Analysis (LTEA) Assay for growth arrest and DNA damage 45 (GADD45B) using HepaRG (AID 2283461). The procedure, abridged:
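qRT-PCR read-out (Fluidigm TaqMan, housekeeping-normalized) of mRNA change in human HepaRG cells after 48 h chemical exposure; 8-point curve, top 100 uM, half-log steps, 0.5% DMSO vehicle; gain or loss fitted relative to DMSO baseline.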

Read-out in test [15]: ABC Transporter (ABCC3), ABCC3 (gene 8714)
Description: LTEA_HepaRG_ABCC3: Life Technologies and Expression Analysis (LTEA) Assay for ABC Transporter (ABCC3) using HepaRG (AID 2283462). The method, boiled down: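 qRT-PCR read-out of ABCC3 transcript, normalized to three housekeeping genes (ACTB, GAPDH, POLR2A), after 48 h chemical exposure of human HepaRG cells. Eight half-log concentrations, highest 100 uM, in 0.5% DMSO; gain or loss fitted relative to DMSO baseline.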

Read-out in test [16]: ABC Transporter (ABCC2), ABCC2 (gene 1244)
The experiment in a line: LTEA_HepaRG_ABCC2: Life Technologies and Expression Analysis (LTEA) Assay for ABC Transporter (ABCC2) using HepaRG (AID 2283464). The procedure, abridged:
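qRT-PCR (TaqMan, Fluidigm array) read-out of ABCC2 mRNA, normalized to three housekeeping genes. Differentiated HepaRG cells were treated 48 h in serum-free induction medium with 8-point half-log series from 100 uM in 0.5% DMSO; curves fitted bidirectionally relative to DMSO.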

Read-out in test [17]: Broad substrate specificity ATP-binding cassette transporter ABCG2 (Homo sapiens) (UniProt Q9UNQ0)
The experiment in a line: LTEA_HepaRG_ABCG2: Life Technologies and Expression Analysis (LTEA) Assay for ABC Transporter (ABCG2) using HepaRG (AID 2283465). The method, boiled down: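 Differentiated HepaRG cells in serum-free induction medium were exposed for 48 h, in duplicate, to eight half-log concentrations up to 100 uM in 0.5% DMSO. ABCG2 mRNA was measured by TaqMan qRT-PCR, normalized to ACTB, GAPDH and POLR2A, and fitted bidirectionally versus DMSO.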

Read-out in test [18]: ATP-citrate lyase (ACLY), ACLY (gene 47)
Description: LTEA_HepaRG_ACLY: Life Technologies and Expression Analysis (LTEA) Assay for ATP-citrate lyase (ACLY) using HepaRG (AID 2283466). The procedure, abridged: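 Differentiated human HepaRG cells in serum-free induction medium exposed 48 h, in duplicate, to eight half-log concentrations from 100 uM top in 0.5% DMSO; ACLY mRNA measured by qRT-PCR, normalized to ACTB, GAPDH, POLR2A, fitted bidirectionally versus DMSO.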

Read-out in test [19]: ABC Transporter (ABCB11), ABCB11 (gene 8647)
The experiment in a line: LTEA_HepaRG_ABCB11: Life Technologies and Expression Analysis (LTEA) Assay for ABC Transporter (ABCB11) using HepaRG (AID 2283463). The method, boiled down: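 Differentiated human HepaRG cells were exposed for 48 h in serum-free induction medium to eight half-log concentrations up to 100 uM in 0.5% DMSO. ABCB11 mRNA was quantified by qRT-PCR, normalized to ACTB, GAPDH and POLR2A, and fitted bidirectionally versus DMSO.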

Each structure is given as a SMILES string. Active and inactive are the calls of the source. The calls were made as follows: active = hit-call score of the fitted dose curve at least 0.9, where 1 is the maximum; inactive = score below 0.9.

Chain of Broad substrate specificity ATP-binding cassette transporter ABCG2 (Homo sapiens) (Q9UNQ0 whole entry, looked up): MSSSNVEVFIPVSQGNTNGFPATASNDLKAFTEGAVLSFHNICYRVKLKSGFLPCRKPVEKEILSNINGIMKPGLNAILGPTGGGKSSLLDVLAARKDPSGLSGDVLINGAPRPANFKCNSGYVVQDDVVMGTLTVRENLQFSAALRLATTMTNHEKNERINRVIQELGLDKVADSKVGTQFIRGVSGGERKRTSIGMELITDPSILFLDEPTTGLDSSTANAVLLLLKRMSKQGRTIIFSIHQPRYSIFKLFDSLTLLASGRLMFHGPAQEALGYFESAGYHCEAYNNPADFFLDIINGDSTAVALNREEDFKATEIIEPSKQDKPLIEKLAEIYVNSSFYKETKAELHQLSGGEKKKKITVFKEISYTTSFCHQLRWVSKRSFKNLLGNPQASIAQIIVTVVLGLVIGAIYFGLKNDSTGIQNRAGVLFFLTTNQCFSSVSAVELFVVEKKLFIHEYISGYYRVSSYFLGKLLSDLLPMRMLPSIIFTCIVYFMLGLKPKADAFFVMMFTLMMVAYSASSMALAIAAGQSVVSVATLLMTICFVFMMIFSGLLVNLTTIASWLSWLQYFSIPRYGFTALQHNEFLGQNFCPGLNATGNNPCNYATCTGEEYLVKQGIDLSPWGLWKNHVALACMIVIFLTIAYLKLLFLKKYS
Chain of Fatty acid synthase (Homo sapiens) (P49327 whole entry, looked up): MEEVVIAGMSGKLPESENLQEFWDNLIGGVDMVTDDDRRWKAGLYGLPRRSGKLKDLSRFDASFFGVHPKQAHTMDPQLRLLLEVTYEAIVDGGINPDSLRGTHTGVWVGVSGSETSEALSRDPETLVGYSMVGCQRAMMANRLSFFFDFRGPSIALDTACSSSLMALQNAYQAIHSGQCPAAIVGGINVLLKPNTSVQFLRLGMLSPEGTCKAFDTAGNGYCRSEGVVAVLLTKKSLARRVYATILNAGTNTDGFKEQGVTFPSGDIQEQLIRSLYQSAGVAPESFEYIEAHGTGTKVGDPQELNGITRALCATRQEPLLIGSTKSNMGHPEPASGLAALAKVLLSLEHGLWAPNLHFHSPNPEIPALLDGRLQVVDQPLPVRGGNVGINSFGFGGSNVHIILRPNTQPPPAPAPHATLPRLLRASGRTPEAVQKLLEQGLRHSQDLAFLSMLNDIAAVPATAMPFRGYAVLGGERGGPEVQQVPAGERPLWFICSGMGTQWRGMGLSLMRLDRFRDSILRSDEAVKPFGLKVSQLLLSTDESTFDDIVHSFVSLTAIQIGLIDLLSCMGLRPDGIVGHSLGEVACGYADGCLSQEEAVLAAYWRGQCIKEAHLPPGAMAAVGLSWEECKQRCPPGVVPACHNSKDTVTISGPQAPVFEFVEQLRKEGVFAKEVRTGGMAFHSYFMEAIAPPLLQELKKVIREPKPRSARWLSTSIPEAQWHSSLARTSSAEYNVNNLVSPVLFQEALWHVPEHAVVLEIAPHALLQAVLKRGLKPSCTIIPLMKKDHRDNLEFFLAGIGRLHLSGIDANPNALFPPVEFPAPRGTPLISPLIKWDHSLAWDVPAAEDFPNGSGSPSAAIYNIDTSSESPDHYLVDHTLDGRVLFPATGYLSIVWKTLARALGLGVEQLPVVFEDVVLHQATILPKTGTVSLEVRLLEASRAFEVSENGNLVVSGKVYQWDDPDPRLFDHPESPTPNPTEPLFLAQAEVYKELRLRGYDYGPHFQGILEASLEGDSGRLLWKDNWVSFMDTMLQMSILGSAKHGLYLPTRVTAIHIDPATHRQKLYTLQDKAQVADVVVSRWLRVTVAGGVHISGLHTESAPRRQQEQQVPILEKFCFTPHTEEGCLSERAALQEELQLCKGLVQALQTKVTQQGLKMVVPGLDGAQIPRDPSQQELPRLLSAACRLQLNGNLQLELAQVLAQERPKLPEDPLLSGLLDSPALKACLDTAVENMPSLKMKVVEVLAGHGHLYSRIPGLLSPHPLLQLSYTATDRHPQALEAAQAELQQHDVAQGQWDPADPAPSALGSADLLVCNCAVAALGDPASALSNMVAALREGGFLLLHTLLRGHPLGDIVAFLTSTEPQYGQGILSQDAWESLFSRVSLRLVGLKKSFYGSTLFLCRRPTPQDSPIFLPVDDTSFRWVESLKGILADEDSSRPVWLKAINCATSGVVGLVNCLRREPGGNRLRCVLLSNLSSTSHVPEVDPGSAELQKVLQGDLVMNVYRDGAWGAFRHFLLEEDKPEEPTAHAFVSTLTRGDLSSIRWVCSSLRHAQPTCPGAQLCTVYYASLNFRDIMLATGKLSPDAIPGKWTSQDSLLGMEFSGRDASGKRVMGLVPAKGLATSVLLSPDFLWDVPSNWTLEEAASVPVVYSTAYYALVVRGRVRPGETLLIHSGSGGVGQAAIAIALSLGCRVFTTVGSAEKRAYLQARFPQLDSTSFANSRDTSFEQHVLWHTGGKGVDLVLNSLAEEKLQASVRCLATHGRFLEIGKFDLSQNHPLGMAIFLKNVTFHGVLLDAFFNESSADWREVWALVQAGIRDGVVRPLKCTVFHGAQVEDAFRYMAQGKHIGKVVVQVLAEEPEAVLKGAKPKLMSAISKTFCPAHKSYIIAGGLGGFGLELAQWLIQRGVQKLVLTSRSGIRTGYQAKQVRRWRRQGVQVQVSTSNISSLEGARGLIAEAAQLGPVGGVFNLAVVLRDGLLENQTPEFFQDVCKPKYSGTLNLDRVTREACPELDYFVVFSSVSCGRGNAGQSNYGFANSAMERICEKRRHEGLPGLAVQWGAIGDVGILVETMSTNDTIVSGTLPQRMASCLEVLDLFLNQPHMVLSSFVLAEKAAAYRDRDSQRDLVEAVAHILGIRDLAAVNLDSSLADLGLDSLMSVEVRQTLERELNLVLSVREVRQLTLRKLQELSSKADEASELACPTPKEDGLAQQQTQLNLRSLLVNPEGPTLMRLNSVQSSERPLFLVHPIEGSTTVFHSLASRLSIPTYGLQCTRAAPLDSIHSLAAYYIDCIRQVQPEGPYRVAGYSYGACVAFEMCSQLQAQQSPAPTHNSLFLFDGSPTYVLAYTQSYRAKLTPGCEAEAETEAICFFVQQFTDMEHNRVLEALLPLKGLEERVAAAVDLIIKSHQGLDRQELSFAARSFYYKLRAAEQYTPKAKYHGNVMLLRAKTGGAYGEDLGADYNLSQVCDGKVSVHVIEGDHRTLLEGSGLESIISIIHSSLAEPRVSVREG

Consider `CCCCCCOCCO`, for which the call in [1], in test [2], in test [3], in test [4], in test [5] and in test [6] was inactive. Also, the outcome in test [7], in [9], in test [10], in test [11], in test [12] and in test [13] was inactive. Moreover, the outcome in [14], in [15], in test [16], in [17] and in test [18] was inactive. In test [8], the AC50 (commonly the concentration giving half of the maximal activity seen) was 50 µM (active).

In the case of `C[Si]1(C)O[Si](C)(C)O[Si](C)(C)O[Si](C)(C)O1`, the compound was classed as inactive in test [1], in test [2], in test [3], in test [4], in [5] and in test [6]. In addition, the compound was called inactive in test [7], in [8], in test [10], in test [11], in [12] and in [13]. Besides, the outcome in [14], in test [15], in test [19] and in test [17] was inactive.

For the compound `COc1cc(C=O)ccc1O`, the result in [1], in test [2], in [3], in [4], in test [5] and in test [6] was inactive. The result in test [7], in test [8], in [9], in test [10], in [11] and in test [12] was inactive. Also, the outcome in [13], in [14], in test [15], in test [19], in [17] and in test [18] was inactive.

For the compound `CC(=O)Oc1ccccc1C(=O)O`, the call in test [1], in test [2], in [3], in test [4], in test [5] and in test [6] was inactive. Besides, the outcome in test [7], in [10], in [11], in test [12], in test [13] and in test [14] was inactive. Besides, the compound was classed as inactive in test [15], in test [19], in test [16], in [17] and in [18]. Also, the AC50 in [8] is 50 µM (active).
